Reference: PubChem BioAssay AID504332 (National Center for Advancing Translational Sciences (NCATS), 2011)
In all, about 350,000 compounds went through this assay and about 31,000 (8.9%) were called active. A call without a number means that no potency is given here. Not shown: some 15% with an inconclusive outcome. The full list was thinned out, with actives kept by preference. A number with no mark means an inactive call. Calls come from the whole dose curve; as a rule, active = well fitted inhibition curve with a large enough effect; inconclusive = small, poorly fitted or top-dose-only effect; inactive = no such curve, though single readings can be large or run the other way.

biological target: Histone-lysine N-methyltransferase EHMT2 (Homo sapiens) (UniProt Q96KQ7); experiment: qHTS Assay for Inhibitors of Histone Lysine Methyltransferase G9a; conditions: G9a H3K9 monomethylation, AlphaScreen, 2 h; series mostly up to 59 µM; note: nearly all actives have a fitted effect of over 75% in size
From the text: Methylated lysines, on the N-terminal tails of histone proteins serve as epigenetic markers to recruit factors that can then modify local chromatin structure to lead to functional consequences. G9a and other members of the SUV39 family of the SET domain-containing superfamily of histone lysine methyltransferases (HMT) have been identified to specifically methylate Lys9 of histone H3 (H3K9). G9a catalyzes the mono- and di-methylation of H3K9 in mammalian euchromatic regions, where the resulting H3K9me2 is indicative of transcriptional repression. […] The inhibition of G9a will result in transcriptional activation and work synergistically with DNA methyltransferase and histone deacetylase inhibitors, to kill cancer cells. This qHTS assay for identification of G9a inhibitors is a chemiluminescence based AlphaScreen (PerkinElmer). Methylation of biotinylated-histone peptide is measured through specific antibody-based detection, in conjunction with streptavidin-coated donor and anti-IgG antibody-coated acceptor beads. The method is particularly well suited for detection of inhibitors acting by the desired histone peptide competitive mechanism and is applicable to testing other HMTs. Although AlphaScreen has significant advantages with its utility in a variety of epigenetic target assays, the primary screening data provided in this deposition should be used with caution due to the prevalence of screening artifacts. An AlphaScreen counterscreen is highly recommended to be run against any putative actives to eliminate non specific artifacts. Alternatively, one can use other AlphaScreen assays in PubChem to filter out promiscuous hits. Quinn et al. A chemiluminescence-based method for identification of histone lysine methyltransferase inhibitors. Mol Biosyst 6(5): 782-8. 2010. PMID: 20567762 [2] Baell,Holloway. New substructure filters for removal of pan assay interference compounds (PAINS) from screening libraries and for their exclusion in bioassays. J Med Chem. 53(7):2719-40. 2010. PMID: 20131845 NIH Molecular Libraries Probe Production Network [MLPCN] NIH Chemical Genomics Center [NCGC] Structural Genomics Consortium (SGC) NIH Grant: 5U54 MH084681-02
To each well of a 1,536w plate, 2ul of HMT enzyme (final 20nM) were added, using a nanoliter dispenser. The G9a- and GLP-inhibitor BIX-01294 (CID: 25150857) are used as an intraplate control, with a 16-point titration in duplicate. A Kalypsys pin-tool transferred 23nl of library compound solution in DMSO to each well. Following a 15 min incubation of enzyme with compounds at room temperature, 1ul mixture of b-H3K9 peptide substrate (final 500nM) and SAM cofactor (final 20uM) were added. Reactions were allowed to proceed at room temperature for 2 hours. Methylated b-H3K9 peptide product was detected with 0.5 ug/mL rabbit polyclonal anti-monomethyl histone H3K9 antibody (Abcam Inc., Cambridge, MA) and 20 ug/mL each streptavidin-coated donor and anti-rabbit IgG acceptor AlphaScreen beads. Antibody and beads were added in a 1ul dispense, for a final volume of 4ul, and plates were incubated, protected from the light, for 10 min at room temperature. Microplates were then read on an EnVision multilabel plate reader using the 1,536 plate HTS AlphaScreen aperture (excitation time 80 ms, measurement time 240 ms).
Potency is the fitted concentration of half-maximal effect.

Sequence of Histone-lysine N-methyltransferase EHMT2 (Homo sapiens) (Q96KQ7 913-1193 limits assumed): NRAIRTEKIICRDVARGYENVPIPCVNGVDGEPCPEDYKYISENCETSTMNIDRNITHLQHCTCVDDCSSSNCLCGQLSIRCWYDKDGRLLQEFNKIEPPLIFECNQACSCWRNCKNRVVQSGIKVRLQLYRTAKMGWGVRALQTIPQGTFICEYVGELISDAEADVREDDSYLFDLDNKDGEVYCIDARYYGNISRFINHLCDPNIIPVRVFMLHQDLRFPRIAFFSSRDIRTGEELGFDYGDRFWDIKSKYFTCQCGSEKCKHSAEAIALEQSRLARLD

Row | Compound | activity, negative = inhibition | Potency
1 | CCOc1ccccc1-n1c(SCC(=O)NCc2ccco2)nnc1-c1ccncc1 |  | inactive
2 | NC(=O)c1sc(-c2ccsc2)cc1N |  | 14.1 µM (active)
3 | O=C(NCc1ccco1)c1nn2cccnc2c1Cl |  | inactive
4 | Cc1nc(SCC(=O)N2CCN(c3ccccc3)CC2)[nH]c(=O)c1C |  | inactive
5 | CC(=O)NC(=S)Nc1ccc(NC(=O)c2cccnc2)cc1 |  | inactive
6 | O=C(O)c1ccc(Cn2c(SCc3ccc(F)cc3)nc3ccncc32)cc1 |  | inactive
7 | CC(=O)Oc1ccc(N(C(C)=O)S(=O)(=O)c2ccc3ccccc3c2)cc1Br | -1.32% [at 102 µM] | 
8 | Cc1cccc(C(=O)Nc2ccc(S(=O)(=O)N3CCCCC3c3cccnc3)cc2)c1 (stereo unspecified) |  | inactive
9 | COc1cccc(C(=O)N(Cc2cccc(Cl)c2)Cc2ccco2)c1 |  | inactive
10 | COc1ccc(NC(=O)Cn2c(=O)n(Cc3ccc(C(=O)NCc4ccccc4Cl)cc3)c(=O)c3ccccc32)cc1 |  | inactive
11 | COc1ccc(OCCCn2c(C3CC(=O)N(c4ccc(F)cc4)C3)nc3ccccc32)cc1 (stereo unspecified) |  | inactive
12 | O=C(CN1C(=O)COc2ccc(Cl)cc21)Nc1ccc(N2CCOCC2)cc1 | -10.1% [at 102 µM] | 
13 | COc1ccc(N2CC(NS(=O)(=O)c3ccc4ccccc4c3)CC2=O)cc1 (stereo unspecified) |  | inactive
14 | CCOC(=O)N/N=C/c1cn(Cc2ccccc2Cl)c2ccccc12 |  | inactive
15 | O=C(CN1CCN(Cc2ccccc2)CC1)Nc1ccc(F)c(F)c1 |  | 7.08 µM (active)
16 | COc1ccc(CCNc2ncnc3c2cnn3-c2ccc(C)cc2)cc1 |  | inactive
17 | C/C(=N/Nc1ccc(Cl)cc1)c1cnnc(-c2ccccc2)n1 |  | 39.8 µM (active)
18 | O=C(O)CCCn1c(=O)c2cccn2c2ccc(F)cc21 | 24.2% [at 102 µM] | 
19 | FC(F)(F)C1CCCN(c2nsc3ccccc23)C1 (stereo unspecified) |  | 1.12 µM (active)
20 | O=C(Nc1cccc([N+](=O)[O-])c1)Nc1ccc(Cl)cn1 | 0.0678% [at 102 µM] | 
21 | CCCCc1nc2ccccc2c(=O)n1NC(=O)c1c(O)c2cccc3c2n(c1=O)CC3 |  | inactive
22 | Cc1c(C)c2ccc(OCC(=O)N3CCC(C(=O)O)CC3)c(C)c2oc1=O | -7.73% [at 102 µM] | 

Row | Compound | activity, negative = inhibition | Potency
23 | CCN(CC)CCCNC(=O)c1cc2c(=O)[nH]c3ccc(C)cc3c2s1 |  | inactive
24 | CCOc1ccc(Nc2nc3c(S(=O)(=O)c4cccc(Cl)c4)nnn3c3ccsc23)cc1 |  | inactive
25 | CCC1(CC)NC(=O)N(CC(=O)OCC(=O)c2cc(C)c(C)cc2C)C1=O | -8.44% [at 102 µM] | 
26 | COC(=O)CC1Oc2ccccc2-n2cc(-c3ccccc3)nc21 (stereo unspecified) |  | inactive
27 | COc1cc2c(cc1OC)C(COc1ccc(F)cc1)N(C(=O)c1ccccc1F)CC2 (stereo unspecified) |  | inactive
28 | CC(C)CC(=O)N1CCC(O)(CS(=O)(=O)Cc2ccccc2)CC1 | 11.5% [at 102 µM] | 
29 | COCC1CCN(C(=O)C2CCC(=O)N(Cc3cccc(C(F)(F)F)c3)C2)CC1 (stereo unspecified) | 15.3% [at 12.7 µM] | 
30 | Cc1cc(NC(=O)COc2ccc([N+](=O)[O-])cc2)no1 | -2.93% [at 12.7 µM] | 
31 | Cc1ccc(C(=O)NNC(=O)c2ccc3c(c2)OCCO3)cc1 | 8.51% [at 2.33 µM] | 
32 | O=C(CNc1ccccc1N1CCCC1=O)Nc1cc(Cl)ccc1-n1cncn1 |  | inactive
33 | COc1ccc(CCN=C2SCC(=O)N2Cc2ccccc2)cc1OC |  | inactive
34 | CCOc1ccc(C(=O)NCCCN2CCCC2=O)cc1 |  | inactive
35 | COc1ccc([N+](=O)[O-])cc1NC(=O)C(C)OC(=O)C1c2ccccc2Oc2ccccc21 (stereo unspecified) |  | inactive
36 | CCOc1cc(C(=O)NCCc2csc3nc(-c4ccc(C)cc4)nn23)cc(OCC)c1OCC |  | inactive
37 | CC(CC(=O)N1CCN(c2ccccc2)CC1)S(=O)(=O)c1ccc2c(c1)NC(=O)CS2 (stereo unspecified) | -15.8% [at 102 µM] | 
38 | N#C/C(=C\C1=C(N2CCOCC2)C(=C\c2ccccc2)/CC1)C(=O)Nc1ccccc1F |  | 7.08 µM (active)
39 | CCOC(=O)c1nc(-c2ccc3c(c2)OCO3)[nH]c1C |  | inactive
40 | COc1cc(OC)cc(C(=O)NCC(=O)N2CCCCCCC2)c1 | 12.1% [at 12.7 µM] | 
41 | Oc1ccc2ccccc2c1C=Nc1ccccc1 |  | 2.51 µM (active)
42 | COc1ccc(Cl)cc1CSc1ncn[nH]1 |  | inactive
43 | Cn1c(=O)[nH]c(=O)c2c1nc(Br)n2CCCCSc1nc2ccccc2o1 |  | inactive
44 | Cc1cc(C)n2nc(C(=O)OC(C)C(=O)c3cc(C)c(C)cc3C)nc2n1 (stereo unspecified) | 20.5% [at 0.501 µM] | 

Row | Compound | activity, negative = inhibition | Potency
45 | CC(=O)c1ccc(OCCCC(=O)Nc2ccc(C)c(S(=O)(=O)N3CCOCC3)c2)cc1 |  | 50.1 µM (active)
46 | COc1ccc2oc(-c3ccc(C)c(NC(=O)c4sc5ccccc5c4Cl)c3)nc2c1 |  | inactive
47 | CSC1=N/C(=C\C=C\c2cccs2)C(=O)S1 |  | 7.94 µM (active)
48 | COc1ccccc1CCNC(=O)CN1C(=O)NC2(CCCC2)C1=O | 8.45% [at 0.501 µM] | 
49 | CCOc1ccc(C(=O)NCC(=O)N2CCN(c3ccc(C(F)(F)F)cn3)CC2)cc1 |  | inactive
50 | COc1ccc(CNC(=O)C2CCN(C(=O)c3ccco3)CC2)cc1 |  | inactive
51 | CN(C(=O)c1ccc2c(c1)N(Cc1cccc(Cl)c1)C(=O)c1ccccc1S2=O)C1CCCCC1 (stereo unspecified) |  | inactive
52 | COc1ccccc1-n1c(=S)[nH]c2c(sc(=S)n2-c2ccc(C)cc2C)c1=O |  | 7.94 µM (active)
53 | Cc1nn(Cc2ccccc2)c(C)c1C(=O)NCCCN1CCCC1=O | 10.5% [at 12.7 µM] | 
54 | CCOc1ccc(S(=O)(=O)NCCC(=O)N2CCCCCCC2)cc1 |  | inactive
55 | O=C(O)C1OC(C(=O)O)C2C1C(F)(F)C2(F)F (stereo unspecified) |  | 39.8 µM (active)
56 | Cc1cc(-c2csc(N)n2)c(C)n1Cc1ccccc1 |  | 28.2 µM (active)
57 | CC(C)c1ccc(Cn2c(COc3ccccc3)nc3ccccc32)cc1 |  | inactive
58 | COc1ccccc1NC(=O)CCC(=O)OC(C)C(=O)c1ccccc1 (stereo unspecified) |  | inactive
59 | Cc1ccc(S(=O)(=O)N2CCOCC2)cc1C(=O)NCc1ccc(F)cc1 |  | inactive
60 | COc1ccc(CCNc2nc3c(-c4cccc(F)c4)nnn3c3ccccc23)cc1OC |  | inactive
61 | Cc1c(C)c(C)c(S(=O)(=O)NCCc2ccccn2)c(C)c1C | 11% [at 102 µM] | 
62 | Cc1cccn2c(=O)c(C=O)c(Nc3ccc(S(N)(=O)=O)cc3)nc12 |  | inactive
63 | COC(=O)C1=C(NC(=O)C(C)(C)C)CCS1 |  | 1.41 µM (active)
64 | COC(=O)c1sc2[nH]c(=S)n(N)c(=O)c2c1C |  | 7.94 µM (active)
65 | COc1ccc(CCNC(=O)c2ccc3c(c2)nc(C)n3-c2ccc(Br)cc2)cc1OC |  | inactive
66 | CCOc1cccc2cc(-c3cn4c(n3)sc3cc(C)ccc34)c(=O)oc12 |  | inactive
